Assay results as given in PubChem BioAssay AID652105 (National Center for Advancing Translational Sciences (NCATS), 2013).
Hit rate of the full screen: of about 330,000 compounds, about 4,100 (1.2%) were called active. Roughly 2% stayed inconclusive and do not appear here. The calls were made as follows: active = max response of -50% or lower; inconclusive = between -30% and -50%; inactive = -30% or higher. Many of the other results were omitted from the sample, so actives are more common in it than they were.

What follows are molecules tested against Phosphatidylinositol 5-phosphate 4-kinase type-2 alpha (Homo sapiens) (UniProt P48426) (assay: qHTS for Inhibitors of phosphatidylinositol 5-phosphate 4-kinase (PI5P4K)). Conditions: PI5P4Kalpha enzyme, ADP-Glo luminescence, 60 min; stronger effect = lower value.
Phosphatidylinositol 5-phosphate 4-kinase type-2 alpha (Homo sapiens), sequence (P48426 whole entry, looked up): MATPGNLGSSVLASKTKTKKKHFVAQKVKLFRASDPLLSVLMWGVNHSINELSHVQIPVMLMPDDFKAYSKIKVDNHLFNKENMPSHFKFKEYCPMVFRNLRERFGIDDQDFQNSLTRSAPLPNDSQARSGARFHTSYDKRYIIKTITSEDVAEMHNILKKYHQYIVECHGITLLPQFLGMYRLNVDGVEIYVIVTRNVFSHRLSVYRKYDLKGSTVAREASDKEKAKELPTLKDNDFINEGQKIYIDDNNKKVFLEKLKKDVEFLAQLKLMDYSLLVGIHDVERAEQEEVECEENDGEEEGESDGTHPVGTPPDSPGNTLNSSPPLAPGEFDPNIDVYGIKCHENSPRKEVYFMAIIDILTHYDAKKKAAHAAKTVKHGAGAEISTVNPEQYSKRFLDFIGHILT
Summary of the method: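 PI5P4Kalpha ADP-Glo assay; 5 microM ATP final; 60 min RT reaction; HEPES pH 7.4/EGTA/CHAPS, 5% DMSO; controls lacking substrate or enzyme; luminescent end-point.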
% is scaled to controls: 0 for no effect and ±100 for the full control effect.
Also: value at the top dose of about 77 µM.

Max response, active:
C=C1c2c(Cl)ccc(O)c2C(O)=C2C(=O)[C@]3(O)C(O)=C(C(N)=O)C(=O)[C@@H](N(C)C)[C@@H]3[C@@H](O)C12 (some centres undefined) -76.5%, COC(=O)C1=C(C(=O)OC)C(c2cc([N+](=O)[O-])ccc2O)c2sc(=O)[nH]c2S1 (centres undefined) -81%, S=c1[nH]nc2c3c4c(sc3ncn12)CCCC4 -58.2%, CCOc1ccc2[nH]c(=S)sc2c1 -59.6%, CCOC(=O)/C(N=Nc1cc(C(=O)O)cc(C(=O)O)c1)=C(\O)CCl -52.4%, O=c1[nH]c2ccccc2n2c(-c3ccccc3)nnc12 -92.9%, CC1CCN(c2ccc3c(c2)S(=O)(=O)c2cc(C(=O)O)ccc2C3=O)CC1 -56.6%, O=C(COc1ccc(-n2cnnn2)cc1)Nc1ccccc1Cl -51.4%, COc1cc(/C=C2/C(=O)NN(c3ccc(F)cc3)C2=O)cc([N+](=O)[O-])c1O -57.5%, COCc1c(N)c(C)nc(Cl)c1C#N -79.4%

Max response, inactive:
CCOc1ccc(CCN2C(=O)c3cccnc3C2=O)cc1OCC -0.64%, CN1CCN(/N=C/c2ccc(-c3ccc([N+](=O)[O-])cc3)o2)CC1 -0.908%, CC1(C)OC(=O)C2=C(C[C@@H](C3CCCC3)O[C@@H]2c2ccc(Cl)cc2)O1 3.13%, CCc1nc2c(OCCOc3ccc(F)cc3)cccn2c1N(C)C(=O)c1ccccc1F -7.43%, O=C(CCc1ccc(O)cc1)NN=Cc1cc(Br)ccc1O -16.2%, C[C@H]1Cn2cnc(C(=O)N[C@H](C)c3ccccc3)c2C(=O)N1 -2.59%, COc1ccc(-c2cc(=O)c3c(O)cc(O[C@@H]4O[C@H](CO[C@@H]5O[C@@H](C)[C@H](O)[C@@H](O)[C@H]5O)[C@@H](O)[C@H](O)[C@H]4O)cc3o2)cc1O 0.0751%, O=C(NCc1ccc(F)cc1)c1cc(C2CCCCN2C(=O)c2ccccn2)on1 (centres undefined) -11.1%, CCC(C(=O)NCc1ccccc1)n1c(Cc2cc(F)cc(F)c2)nc2ccccc21 (centres undefined) 0.77%, CCNC(=O)c1cc2c(c(-c3cccc(-c4cncnc4)c3)n1)[C@H](CCO)N(C(C)=O)C2 1.34%, CN(C)/N=C/c1cc(Cl)cc([N+](=O)[O-])c1O -13.3%, CC(=O)c1cccc(-c2cnc3c(NC=O)cc(-c4ccc(N(C)C)cc4)cn23)c1 -17.5%, Cc1ccc(-c2c(N)nc3ncccn23)cc1 0.002%, CC(=O)N1Cc2cc(C(=O)NCc3cccc(F)c3)nc(-c3cccc(C4=CCCC4)c3)c2[C@H]1CCO -1.08%, COc1ccc(OC)c2sc(NC(=O)C3COc4ccccc4O3)nc12 (centres undefined) 2.71%, COc1ccc(-c2coc3c(C(=O)NC(C)C)cccc23)c(C)c1 -1.18%, CCCCCNC(=O)C1C(=O)Nc2ccccc2C(=O)N1C(C)(C)C (centres undefined) -7.39%, Cc1cc(Cl)ccc1-c1nc(NCCN(C)C)nc2ccsc12 2.25%, CCCCCNC(=O)C(c1ccc(OC)cc1)n1c(=O)c(-c2ccccc2)nc2ccccc21 (centres undefined) 8.24%, O=C(CSc1nnnn1C1CCCC1)N1CCCCC1 1.79%, COC(=O)[C@@]12C[C@@H](CC(=O)NCCCCc3ccccc3)C(=O)N(Cc3ccccc3)C1=CCC(C)(C)C2 14.2%, O=C(CSc1nc2ccccc2c(=O)[nH]1)Nc1nc(-c2ccc(Br)cc2)cs1 2.06%, COC(=O)[C@@]12C[C@@H](CC(=O)N3CCC(c4ccccc4)CC3)C(=O)N(Cc3ccccc3)C1=CCC(C)(C)C2 3.29%, COc1ccc(-c2ccc(CN3C(CC(C)C)C(=O)N(Cc4cn(CC5CCCCC5)nn4)CCS3(=O)=O)cc2)cn1 (centres undefined) -0.614%, COC(=O)[C@@]12C[C@@H](CC(=O)NCCCCc3ccccc3)C(=O)N(CCc3ccc(OC)c(OC)c3)C1=CCC(C)(C)C2 21.2%, COc1ccc(-c2ccc(C(=O)NCCN3CCOCC3)c3occc23)c(C)c1 2.58%, Cc1cc(C)n2c(NCc3ccccc3)c(CC(C)C)nc2n1 -0.19%, O=c1[nH]c2ccccc2s1 5.23%, CCCS(=O)(=O)NC(=O)C1(C)CCCN(C(=O)c2cccs2)C1 (centres undefined) 5.25%, CCCCOCCCNC(=O)C[C@@H]1C[C@@]2(C(=O)OC)CCCCC=C2N(CCC2=CCCCC2)C1=O 17.9%, CC1(C(=O)Nc2ccc3c(c2)OCCO3)CSCC(=O)N1CCOc1ccccc1 (centres undefined) -1.05%, CC1=C(C(=O)OCc2ccccc2)C(c2ccc(C(F)(F)F)cc2)NC(=O)N1CCCCCC(=O)O (centres undefined) -6.37%, CCCCCn1nnnc1-c1nc2cc3ccccc3cc2[nH]c1=O -6.84%, CC(=O)Nc1cc(-c2ccccc2F)cn2c(-c3cccc(C(F)(F)F)c3)cnc12 -3.13%
